Test results published in PubChem BioAssay (EPA / NIEHS).
Where “and” joins values, the source holds several entries; their conditions need not be identical. Equal entries are not always repeated. Records with an inconclusive call do not appear. Calls of active or inactive are those of the source. How the source made its calls, unless noted: active means hit-call score of the fitted dose curve at least 0.9, where 1 is the maximum; inactive means score below 0.9.

What was measured:
[1] = read-out: Collagen I, COL1A1 (gene 1277); assay: BSK_MyoF_CollagenI: BioMAP Diversity Plus: MyoF Assay for Collagen I Biomarker Activity (AID 2284238); settings: primary human lung fibroblasts
Outline: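 Measured by ELISA: Collagen I from human lung fibroblasts 24 h after compound addition, analysed for signal gain with DMSO as baseline; overt toxicity read from SRB staining of parallel cultures at the same time.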

[2] = read-out: Collagen III, COL3A1 (gene 1281); assay: BSK_MyoF_CollagenIII: BioMAP Diversity Plus: MyoF Assay for Collagen III Biomarker Activity (AID 2284239); settings: primary human lung fibroblasts
Outline: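 Multiplexed cell assay in lung fibroblasts, harvested at 24 h post-dose. Collagen III detected by ELISA, with positive-direction fitting relative to DMSO vehicle.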

[3] = read-out: Interleukin 17F (IL17F), IL17F (gene 112744); assay: BSK_BT_xIL17F: BioMAP Diversity Plus: BT Assay for Interleukin 17F (IL17F) Biomarker Activity (AID 2284243); settings: primary human B cells with PBMC
Outline: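 Luminex readout of IL-17F secretion, 24 h; cells: human B cells with PBMC; positive-direction analysis, DMSO control.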

[4] = read-out: Actin alpha 1 (ACTA1), ACTA1 (gene 58); assay: BSK_MyoF_ACTA1: BioMAP Diversity Plus: MyoF Assay for Actin alpha 1 (ACTA1) Biomarker Activity (AID 2284244); settings: primary human lung fibroblasts
Outline: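 Lung fibroblasts, human primary, 24 h compound exposure → a-SMA ELISA. Positive-direction fit vs DMSO control.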

[5] = read-out: Interleukin 2 (IL2), IL2 (gene 3558); assay: BSK_BT_xIL2: BioMAP Diversity Plus: BT Assay for Interleukin 2 (IL2) Biomarker Activity (AID 2284245); settings: primary human B cells with PBMC
Outline: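 B cell + PBMC co-culture (human primary), compound added, 24 h incubation; secreted IL-2 measured multiplexed on Luminex xMAP; gain-of-signal fit vs DMSO.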

[6] = read-out: Collagen IV, COL4A1 (gene 1282); assay: BSK_MyoF_CollagenIV: BioMAP Diversity Plus: MyoF Assay for Collagen IV Biomarker Activity (AID 2284247); settings: primary human lung fibroblasts
Outline: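 Steps: dose human lung fibroblasts; culture 24 h; quantify Collagen IV by ELISA; fit increase versus DMSO control. Parallel SRB total-protein staining (0.1% SRB after 10% TCA fixation, 560 nm) tracks overt cytotoxicity.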

[7] = read-out: Plasminogen activator inhibitor-1 (PAI1), SERPINE1 (gene 5054); assay: BSK_MyoF_PAI1: BioMAP Diversity Plus: MyoF Assay for Plasminogen activator inhibitor-1 (PAI1) Biomarker Activity (AID 2284256); settings: primary human lung fibroblasts
Outline: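 In this multiplexed primary-cell system, fibroblasts from human lung received compound for 24 h before ELISA detection of PAI-1; overt toxicity was checked by SRB (0.1%, TCA-fixed, 560 nm) in parallel wells.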

[8] = CCTE_Mundy_HCI_hNP1_Casp3_7: CCTE's Caspase-Glo 3/7 Assay in human neuroprogenitor cells for Apoptosis, Mundy Lab (AID 2284240)
Outline: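 Apoptosis is scored by activated caspase-3/7 luminescence in WA09-derived neural progenitor cells, measured 26.5 h after chemical dosing. Values represent gain of signal relative to DMSO vehicle.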

[9] = CCTE_Mundy_HCI_Cortical_Synap_Neur_Matur_NeuronCount: CCTE's Synaptogenesis and Neurite Maturation Assay in rat cortical cells for Neuron Count, Mundy Lab (AID 2284242; active means hit-call score of the fitted dose curve at least 0.9, where 1 is the maximum;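 further: hits reduce neuron count versus DMSO baseline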)
Outline: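 Neuron number was scored by automated high-content imaging of Hoechst- and MAP2-labelled rat primary cortical cells. Glial growth was arrested with AraC at DIV 5, compounds were applied from DIV 7, and cultures ended at DIV 12.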

[10] = read-out: Monokine induced gamma interferon (MIG), CXCL9 (gene 4283); assay: BSK_KF3CT_MIG: BioMAP Diversity Plus: KF3CT Assay for Monokine induced gamma interferon (MIG) Biomarker Activity (AID 2284248); settings: primary human keratinocytes with fibroblasts
Outline: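 MIG in dosed human skin co-cultures was measured by ELISA at 24 h, relative to DMSO.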

[11] = read-out: Collagen I, COL1A1 (gene 1277); assay: BSK_hDFCGF_CollagenI: BioMAP Diversity Plus: hDFCGF Assay for Collagen I Biomarker Activity (AID 2284250); settings: primary human foreskin fibroblasts
Outline: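 Human skin primary fibroblasts dosed with test chemical, harvested at 24 h, Collagen I quantified by ELISA; parallel SRB staining (0.1% SRB after 10% TCA fixation, 560 nm) tracked cytotoxicity.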

[12] = read-out: Interferon-inducible T-cell alpha chemoattractant (ITAC), CXCL11 (gene 6373); assay: BSK_hDFCGF_ITAC: BioMAP Diversity Plus: hDFCGF Assay for Interferon-inducible T-cell alpha chemoattractant (ITAC) Biomarker Activity (AID 2284251); settings: primary human foreskin fibroblasts
Outline: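 Fibroblasts (human foreskin, primary) are treated with chemical, cultured 24 h, then assayed for I-TAC by ELISA. Overt toxicity is checked in parallel cultures by sulforhodamine B staining of total protein at the same time point.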

[13] = read-out: Plasminogen activator inhibitor-1 (PAI1), SERPINE1 (gene 5054); assay: BSK_KF3CT_PAI1: BioMAP Diversity Plus: KF3CT Assay for Plasminogen activator inhibitor-1 (PAI1) Biomarker Activity (AID 2284252); settings: primary human keratinocytes with fibroblasts
Outline: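 ELISA read-out of PAI-1 taken 24 h after chemical treatment of a human skin primary co-culture of keratinocytes and foreskin fibroblasts. Increases over DMSO-treated wells defined activity.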

[14] = read-out: Interleukin-8 (IL8), CXCL8 (gene 3576); assay: BSK_KF3CT_IL8: BioMAP Diversity Plus: KF3CT Assay for Interleukin-8 (IL8) Biomarker Activity (AID 2284254); settings: primary human keratinocytes with fibroblasts
Outline: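 Using parallel SRB-stained cultures to flag overt toxicity, the study quantified IL-8 by ELISA in human keratinocyte–foreskin fibroblast co-cultures 24 h after dosing, with DMSO as negative control and baseline.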

Measured: AC50

OCCN1CN(CCO)CN(CCO)C1
inactive: [1] | [2] | [4] | [6] | [7]
active: [3] 20 µM | [5] 31.3 µM

O=C(CCCN1CCC(O)(c2ccc(Cl)cc2)CC1)c1ccc(F)cc1
active: [8] 70.7 µM | [9] 21.9 µM

CCOC(=O)CN[C@@H](C(=O)N1CC[C@H]1C(=O)NCc1ccc(/C(N)=N/O)cc1)C1CCCCC1
inactive: [1] | [2] | [3] | [4] | [5] | [6] | [7]

CCCCCc1ccc(O)cc1
active: [1] 24 µM | [2] 16.1 µM | [4] 11.3 µM | [6] 20 µM | [7] 32.2 µM
inactive: [3] | [5]

NC(=NCCCCCCN=C(N)/N=C(\N)Nc1ccc(Cl)cc1)/N=C(\N)Nc1ccc(Cl)cc1
active: [1] 1.21 µM | [2] 2.24 µM | [3] 5.34 µM | [4] 4.86 µM | [5] 8.05 µM | [6] 8.69 µM | [7] 4.43 µM

CC[N+](CC)(CC)Cc1ccccc1
inactive: [1] | [2] | [3] | [4] | [5] | [6] | [7]

CCCCCCCCCCCC
active: [10] 20.2 µM and 20.6 µM | [11] 9.41 µM and 9.63 µM | [12] 8.55 µM and 5.79 µM | [13] 10.4 µM and 10.5 µM | [14] 20 µM and 27.3 µM

CCCCCCCCCCCCCCCCCC[N+](C)(C)Cc1ccccc1
active: [1] 1.02 µM | [2] 2.09 µM | [3] 2.42 µM | [4] 2.7 µM | [5] 1.97 µM | [7] 2.91 µM
inactive: [6]

O=C(NCc1ncc(C(F)(F)F)cc1Cl)c1c(Cl)cccc1Cl
active: [3] 21 µM | [5] 32.1 µM
inactive: [1] | [2] | [4] | [6] | [7]

C=COC(=O)C(C)(C)CCCCCC
active: [1] 34.2 µM | [2] 31.9 µM | [4] 34.3 µM | [6] 29.7 µM | [7] 34 µM
inactive: [3] | [5]

Oc1ccc(Cc2ccccc2O)cc1
inactive: [10] | [11] | [12] | [13] | [14]

O=C1OC2(c3ccccc31)c1cc(I)c(O)c(I)c1Oc1c2cc(I)c(O)c1I
active: [1] 5.89 µM | [6] 3.8 µM | [7] 2.72 µM
inactive: [3] | [4] | [5]

COCN(COC)c1nc(N(COC)COC)nc(N(COC)COC)n1
inactive: [1] | [2] | [3] | [4] | [5] | [6] | [7]

Nc1ccn([C@@H]2O[C@H](CO)[C@@H](O)C2O)c(=O)n1 (stereo partly drawn)
active: [8] 0.207 µM | [9] 10.8 µM

C=CC(C)(CCC=C(C)C)OC(C)=O (stereo not drawn)
inactive: [1] | [2] | [3] | [4] | [5] | [6] | [7]

CC(=O)Nc1ccc(O)cc1
inactive: [8]

C=CC(=C)CC/C=C(\C)CCC=C(C)C
inactive: [1] | [2] | [3] | [4] | [5] | [6] | [7]

Oc1c(Cl)cc(Cl)cc1Sc1cc(Cl)cc(Cl)c1O
inactive: [14]
active: [10] 2.92 µM and 2.86 µM | [11] 1.32 µM and 960 nM | [12] 1.25 µM and 1.44 µM | [13] 1.67 µM and 1.83 µM
